The record followed here is PubChem BioAssay (NCI).

Several values for one entry are separate records, joined by “and”; a condition that tells them apart may be missing. Identical values can stand only once. About 83,000 compounds went through this panel and 20% of them were active in at least one assay; those are over-represented in the sample as a whole.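 Compound tested at a single concentration for 48 hours in 96-well plates; a percent growth value below 10 was scored as active.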 Activity calls are given as the source filed them.

One test concerns HOP-62 NSCLC. Kind of test: NCI-60 one-dose screen, 48 h (100 = growth as untreated, 0 = no growth, -100 = all killed). As to conditions: 10 µM.
For the compound `O=C(CNS(=O)(=O)Cc1ccccc1)NNc1ccccc1`, the growth is 46.3% (inactive).

In the case of `COc1ccc2c(c1)[nH]c1c(/C=C/c3ccccc3)nccc12`, the growth was 71.8% (inactive).

Turning to `COc1ccc(C(C#N)=C2C=CC(=NO)C=C2)cc1`, the growth was 47.7% (inactive).

For the compound `CCOC(=O)[C@]1(Br)CC[C@@]1(Br)C(=O)OCC`, the growth is 127% (inactive).

Turning to `Cc1cc(C)c(N2C(=O)CC(Sc3ccccc3N)C2=O)c(C)c1` (stereo not given), the growth was 70.4% (inactive).

As to `O=C1C=CC(=O)N1c1ccc(N2C(=O)C=CC2=O)cc1`, the growth was 86.8% (inactive).

With `O=C1C(Cl)=C(Cl)C(Cl)(Cl)C(Cl)C1(Cl)Cl` (stereo not given), the growth is 98.5% (inactive).

On to `O=C(O)c1ccccc1.[Ag]`, for which the growth is 108% (inactive).

With `COc1cc(N)ccc1Nc1c2ccccc2nc2ccccc12`, the growth was 83.6% (inactive).

For `O=C1c2ccccc2CCC1(Br)Br`, the growth was 96.5% (inactive).

As for `CN(C)CCNc1cccc2sc3ccc(O)cc3c(=O)c12`, the growth was 46.2% (inactive).

`CN(C)c1ccc(/C=C/c2ccnc3ccccc23)cc1N`: the growth is 77.2% (inactive).

For the compound `Cn1c2nc3ccccc3c-2nc2ccccc21`, the growth is 80.5% (inactive) and 85.1% (inactive).

Regarding `S=C1SCN(CCc2ccccc2)CN1CCc1ccccc1`, the growth is 87.6% (inactive).

Take `CN(CC(=O)O)c1ccc(/C=C/c2ccnc3ccccc23)cc1`: the growth was 83.5% (inactive).

In the case of `O=S(=O)(c1cc(Cl)ccc1O)c1cc(Cl)ccc1O`, the growth was 83.7% (inactive).

With `O=[N+]([O-])c1cc(S(=O)(=O)Nc2ccccc2)ccc1Cl`, the growth is 104% (inactive).

As to `Cc1cc(Cl)ccc1NC(=O)/C(Cl)=C1/Sc2ccccc2NC1=O`, the growth was 91% (inactive).

`O=Nc1ccc(Nc2ccccc2)cc1`: the growth is 111% (inactive).

Turning to `Cn1ncc2cc3c(Nc4ccc(Cl)cc4)cccc3nc21`, the growth is 89.3% (inactive).

A further test has as its system HOP-92 NSCLC. The test is described as above. As to conditions: 10 µM.
Regarding `O=C(CNS(=O)(=O)Cc1ccccc1)NNc1ccccc1`, the growth is 101% (inactive).

For `COc1ccc(C(C#N)=C2C=CC(=NO)C=C2)cc1`, the growth was 137% (inactive).

Take `CCOC(=O)[C@]1(Br)CC[C@@]1(Br)C(=O)OCC`: the growth was 109% (inactive).

Consider `O=C1C=CC(=O)N1c1ccc(N2C(=O)C=CC2=O)cc1`, for which the growth was 123% (inactive).

For `O=C1C(Cl)=C(Cl)C(Cl)(Cl)C(Cl)C1(Cl)Cl` (stereo not given), the growth was 104% (inactive).

With `O=C(O)c1ccccc1.[Ag]`, the growth was 107% (inactive).

As for `ClCCn1c(CCl)nc2ccc(Cl)cc21`, the growth is -57.2% (active).

Consider `CN(C)CCNc1cccc2sc3ccc(O)cc3c(=O)c12`, for which the growth is 31.9% (inactive).

On to `CN(C)c1ccc(/C=C/c2ccnc3ccccc23)cc1N`, for which the growth is -3.62% (active).

Take `Cn1c2nc3ccccc3c-2nc2ccccc21`: the growth was 77.6% (inactive) and 79.1% (inactive).

Turning to `CN(CC(=O)O)c1ccc(/C=C/c2ccnc3ccccc23)cc1`, the growth was 46.2% (inactive).

Regarding `O=S(=O)(c1cc(Cl)ccc1O)c1cc(Cl)ccc1O`, the growth is 6.03% (active).

Consider `O=[N+]([O-])c1cc(S(=O)(=O)Nc2ccccc2)ccc1Cl`, for which the growth is 90% (inactive).

Turning to `Cc1cc(Cl)ccc1NC(=O)/C(Cl)=C1/Sc2ccccc2NC1=O`, the growth was 70.5% (inactive).

In the case of `O=Nc1ccc(Nc2ccccc2)cc1`, the growth was 26% (inactive).

For `Cn1ncc2cc3c(Nc4ccc(Cl)cc4)cccc3nc21`, the growth is 77% (inactive).

In the next test the test system is NCI-H522 lung. The test is described as above. As to conditions: 10 µM.
As for `O=C(CNS(=O)(=O)Cc1ccccc1)NNc1ccccc1`, the growth was 41% (inactive).

Regarding `COc1ccc2c(c1)[nH]c1c(/C=C/c3ccccc3)nccc12`, the growth is 40.3% (inactive).

On to `COc1ccc(C(C#N)=C2C=CC(=NO)C=C2)cc1`, for which the growth was -24.7% (active).

In the case of `CCOC(=O)[C@]1(Br)CC[C@@]1(Br)C(=O)OCC`, the growth is -6.96% (active).

With `Cc1cc(C)c(N2C(=O)CC(Sc3ccccc3N)C2=O)c(C)c1` (stereo not given), the growth is 78.8% (inactive).

With `O=C1C=CC(=O)N1c1ccc(N2C(=O)C=CC2=O)cc1`, the growth is -11.5% (active).

Consider `O=C1C(Cl)=C(Cl)C(Cl)(Cl)C(Cl)C1(Cl)Cl` (stereo not given), for which the growth was 89.3% (inactive).

For the compound `O=C(O)c1ccccc1.[Ag]`, the growth was -25.1% (active).

`ClCCn1c(CCl)nc2ccc(Cl)cc21`: the growth is -73.2% (active).

Regarding `O=C1c2ccccc2CCC1(Br)Br`, the growth was -70.8% (active).

On to `CN(C)c1ccc(/C=C/c2ccnc3ccccc23)cc1N`, for which the growth is 56.6% (inactive).

Regarding `Cn1c2nc3ccccc3c-2nc2ccccc21`, the growth was 102% (inactive) and 87.8% (inactive).

As for `S=C1SCN(CCc2ccccc2)CN1CCc1ccccc1`, the growth is 58.6% (inactive).

Consider `CN(CC(=O)O)c1ccc(/C=C/c2ccnc3ccccc23)cc1`, for which the growth was 78.1% (inactive).

With `O=S(=O)(c1cc(Cl)ccc1O)c1cc(Cl)ccc1O`, the growth was 63.9% (inactive).

For `O=[N+]([O-])c1cc(S(=O)(=O)Nc2ccccc2)ccc1Cl`, the growth was 73.8% (inactive).

In the case of `Cc1cc(Cl)ccc1NC(=O)/C(Cl)=C1/Sc2ccccc2NC1=O`, the growth was 104% (inactive).

With `O=Nc1ccc(Nc2ccccc2)cc1`, the growth was 66.8% (inactive).

For `Cn1ncc2cc3c(Nc4ccc(Cl)cc4)cccc3nc21`, the growth is 83.8% (inactive).
